About 2,000 (36%) of roughly 5,500 compounds were called active. Inconclusive results (about 18%) are left out. Rule as the data show it: active = normalized growth mostly below about 0.91 (no sharp cut-off); inconclusive = no clear call, values can overlap the other calls; inactive = mostly above about 0.92. The list shows a part of the results.
Assay: chemical genetic growth profiling, strain panel (AID 1159580);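 also: tested at 20 µM; growth read once vehicle control cultures reached saturation at 30 °C; 1 = growth at the plate median or of vehicle wells; lower values mean less growth of the strain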
Conditions: S. cerevisiae deletion strains, growth OD
[1] = locus YDL101C, strain DUN1, hits give low values
[2] = locus YHR030C, strain SLT2, hits give low values
[3] = locus YHR079C, strain IRE1, hits give low values
[4] = locus YJL095W, strain BCK1, hits give low values
[5] = locus YJR066W, strain TOR1, hits give low values
[6] = locus YLR113W, strain HOG1, hits give low values
[7] = locus YNL183C, strain NPR1, hits give low values
[8] = locus YOR231W, strain MKK1, hits give low values
[9] = locus YPL256C, strain CLN2, hits give low values
[10] = locus YGR078C, strain PAC10, hits give low values
[11] = locus YMR263W, strain SAP30, hits give low values
[12] = locus YNL322C, strain KRE1, hits give low values
[13] = locus YCL061C, strain MRC1, hits give low values

Measured: normalized growth

O=C1C(NCc2ccccc2)=C(NCc2ccccc2)C(=O)c2ccccc21
active: locus YDR226W, strain ADK1, hits give low values 0.893 | locus YFR028C, strain CDC14, hits give low values 0.881 | locus YJR016C, strain ILV3, hits give low values 0.898 | locus YNL207W, strain RIO2, hits give low values 0.874
inactive: locus YAR019C, strain CDC15, hits give low values 0.929 | locus YBL105C, strain PKC1, hits give low values 0.915 | locus YBR135W, strain CKS1, hits give low values 0.918 | locus YBR136W, strain MEC1, hits give low values 0.913 | locus YBR160W, strain CDC28, hits give low values 0.92 | locus YDL017W, strain CDC7, hits give low values 0.922 | locus YDL028C, strain MPS1, hits give low values 0.904 | [1] 0.916 | locus YDL108W, strain KIN28, hits give low values 0.897 | locus YDL132W, strain cdc53, hits give low values 0.907 | locus YDL214C, strain PRR2, hits give low values 0.869 | locus YDR052C, strain DBF4, hits give low values 0.931 | locus YDR054C, strain cdc34, hits give low values 0.921 | locus YDR477W, strain SNF1, hits give low values 0.839 | locus YER123W, strain YCK3, hits give low values 0.845 | locus YER133W, strain GLC7, hits give low values 0.839 | locus YFL009W, strain cdc4, hits give low values 0.902 | locus YFL029C, strain CAK1, hits give low values 0.913 | locus YFR003C, strain YPI1, hits give low values 0.912 | locus YFR019W, strain FAB1, hits give low values 0.942 | locus YGR040W, strain KSS1, hits give low values 0.825 | locus YGR052W, strain FMP48, hits give low values 0.893 | locus YGR092W, strain DBF2, hits give low values 0.744 | [2] 0.885 | [3] 0.979 | locus YHR082C, strain KSP1, hits give low values 0.883 | locus YHR205W, strain SCH9, hits give low values 0.931 | locus YIL147C, strain SLN1, hits give low values 0.895 | [4] 0.886 | locus YJL128C, strain PBS2, hits give low values 0.885 | locus YJL157C, strain FAR1, hits give low values 0.833 | locus YJR066W, strain TOR1 (second series), hits give low values 0.775 | [5] 0.879 | locus YKL048C, strain ELM1, hits give low values 0.829 | locus YKL067W, strain YNK1, hits give low values 0.862 | locus YKL101W, strain HSL1, hits give low values 0.875 | locus YKL193C, strain SDS22, hits give low values 0.906 | locus YKL203C, strain TOR2, hits give low values 0.84 | [6] 0.895 | locus YLR133W, strain CKI1, hits give low values 0.856 | locus YLR403W, strain SFP1, hits give low values 0.802 | locus YML070W, strain DAK1, hits give low values 0.871 | locus YMR001C, strain CDC5, hits give low values 0.896 | locus YMR205C, strain PFK2 (second series), hits give low values 0.878 | locus YMR277W, strain FCP1, hits give low values 0.903 | locus YNL006W, strain LST8, hits give low values 0.923 | locus YNL020C, strain ARK1, hits give low values 0.845 | locus YNL161W, strain CBK1, hits give low values 0.922 | [7] 0.904 | locus YNL222W, strain SSU72, hits give low values 0.925 | locus YNL307C, strain MCK1 (second series), hits give low values 0.842 | locus YOL078W, strain AVO1, hits give low values 0.911 | locus YOL136C, strain PFK27, hits give low values 0.884 | locus YOR061W, strain CKA2, hits give low values 0.817 | locus YOR119C, strain RIO1, hits give low values 0.784 | [8] 0.954 | locus YOR329C, strain SCD5, hits give low values 0.935 | locus YPL031C, strain PHO85, hits give low values 0.837 | locus YPL153C, strain RAD53, hits give low values 0.826 | locus YPL204W, strain HRR25, hits give low values 0.827 | locus YPL209C, strain IPL1, hits give low values 0.934 | [9] 0.986 | locus YPR025C, strain CCL1, hits give low values 0.93 | locus YPR106W, strain ISR1, hits give low values 0.899 | locus YPR111W, strain DBF20, hits give low values 0.91 | strain NNK1, hits give low values 0.902 | strain TSCII, hits give low values 0.907

CCn1c(=O)[nH]c2cc(Cl)c(Cl)cc21
inactive: locus YAL040C, strain CLN3, hits give low values 0.99 | locus YCL061C, strain MRC1 (second series), hits give low values 1.01 | locus YDR363W, strain ESC2, hits give low values 0.992 | locus YER002W, strain NOP16, hits give low values 0.986 | [10] 0.992 | [11] 1 | locus YMR307W, strain GAS1, hits give low values 1 | locus YNL175C, strain NOP13, hits give low values 0.98 | locus YNL197C, strain WHI3, hits give low values 1 | locus YNL224C, strain SQS1, hits give low values 1 | [12] 1.01 | locus YOR083W, strain WHI5 (second series), hits give low values 1.04

O=C1c2ccccc2C(=O)C1(O)C1(O)C(=O)c2ccccc2C1=O
inactive: [2] 1.04 | [3] 1.04 | [4] 1.04 | [5] 0.953 | [6] 1.03 | [7] 0.984 | [8] 1.05 | [9] 1.07

O=C1C=CC(=O)c2ccccc21
active: locus YAL021C, strain ccr4, hits give low values 0.0676 | locus YAL026C, strain drs2, hits give low values 0.0697 | locus YAL030W, strain snc1, hits give low values 0.0571 | locus YBL061C, strain skt5, hits give low values 0.0618 | locus YBR009C, strain hhf1, hits give low values 0.064 | locus YBR023C, strain chs3, hits give low values 0.0634 | locus YBR171W, strain sec66, hits give low values 0.0895 | locus YBR231C, strain swc5, hits give low values 0.0652 | locus YBR279W, strain paf1, hits give low values 0.0871 | locus YCL011C, strain gbp2, hits give low values 0.0594 | locus YCL016C, strain dcc1, hits give low values 0.0722 | [13] 0.0703 | locus YCL069W, strain vba3, hits give low values 0.0688 | locus YCR088W, strain abp1, hits give low values 0.0699 | locus YDL005C, strain med2, hits give low values 0.0758 | locus YDL040C, strain nat1, hits give low values 0.0706 | locus YDR001C, strain nth1, hits give low values 0.0722 | locus YDR069C, strain doa4, hits give low values 0.0698 | locus YDR137W, strain rgp1, hits give low values 0.288 | locus YDR159W, strain sac3, hits give low values 0.36 | locus YDR195W, strain ref2 0.13 | locus YDR297W, strain sur2, hits give low values 0.0592 | locus YDR334W, strain swr1, hits give low values 0.0769 | locus YDR335W, strain msn5, hits give low values 0.0683 | locus YDR392W, strain spt3, hits give low values 0.109 | locus YEL003W, strain gim4, hits give low values 0.0565 | locus YEL037C, strain rad23, hits give low values 0.0781 | locus YEL061C, strain CIN8 (second series), hits give low values 0.0717 | locus YER015W, strain faa2, hits give low values 0.0627 | locus YER016W, strain bim1, hits give low values 0.0642 | locus YER155C, strain BEM2 (second series), hits give low values 0.107 | locus YFR010W, strain ubp6, hits give low values 0.0794 | locus YGL167C, strain pmr1, hits give low values 0.0772 | locus YGL173C, strain kem1, hits give low values 0.0709 | locus YGL227W, strain vid30, hits give low values 0.0707 | locus YGL240W, strain doc1, hits give low values 0.0798 | locus YGL253W, strain hxk2, hits give low values 0.0667 | locus YHR013C, strain ard1, hits give low values 0.138 | locus YHR027C, strain rpn1, hits give low values 0.0646 | [2] 0.102 | [3] 0.12 | locus YHR142W, strain chs7, hits give low values 0.0814 | locus YJL092W, strain hpr5, hits give low values 0.074 | locus YJL095W, strain BCK1 (second series), hits give low values 0.0589 | [4] 0.116 | locus YJL115W, strain asf1, hits give low values 0.0842 | locus YJL154C, strain vps35, hits give low values 0.0701 | locus YJL164C, strain tpk1, hits give low values 0.0603 | locus YJL166W, strain qcr8, hits give low values 0.0677 | locus YJL187C, strain SWE1, hits give low values 0.0597 | [5] 0.116 | locus YKL160W, strain elf1, hits give low values 0.0712 | locus YKR026C, strain gcn3, hits give low values 0.0708 | locus YKR091W, strain srl3, hits give low values 0.0627 | locus YLL001W, strain dnm1, hits give low values 0.071 | locus YLL026W, hits give low values 0.0579 | locus YLL041C, strain sdh2, hits give low values 0.0596 | locus YLR027C, strain aat2, hits give low values 0.0574 | [6] 0.135 | locus YLR221C, strain rsa3, hits give low values 0.0579 | locus YLR258W, strain gsy2, hits give low values 0.0611 | locus YLR262C, strain YPT6 (second series), hits give low values 0.0853 | locus YLR320W, strain mms22, hits give low values 0.0864 | locus YLR342W, strain FKS1, hits give low values 0.0683 | locus YLR357W, strain rsc2, hits give low values 0.137 | locus YLR370C, strain arc18, hits give low values 0.0746 | locus YLR384C, strain iki3, hits give low values 0.0643 | locus YML120C, strain ndi1, hits give low values 0.827 | locus YMR058W, strain fet3, hits give low values 0.0712 | locus YMR125W, strain sto1, hits give low values 0.0829 | locus YMR129W, hits give low values 0.0615 | locus YMR205C, strain PFK2, hits give low values 0.092 | locus YMR231W, strain pep5, hits give low values 0.0667 | locus YNL071W, strain lat1, hits give low values 0.0615 | [7] 0.338 | locus YNL209W, strain ssb2, hits give low values 0.0608 | locus YNL248C, strain rpa49, hits give low values 0.0841 | locus YNL322C, strain KRE1 (second series), hits give low values 0.0674 | locus YNR049C, strain mso1, hits give low values 0.0752 | locus YOR001W, strain rrp6, hits give low values 0.0696 | locus YOR070C, strain gyp1, hits give low values 0.0608 | locus YOR080W, strain dia2, hits give low values 0.114 | locus YOR083W, strain WHI5, hits give low values 0.0702 | locus YOR106W, strain vam3, hits give low values 0.0684 | [8] 0.111 | locus YOR265W, strain rbl2, hits give low values 0.0588 | locus YOR270C, strain vph1, hits give low values 0.124 | locus YOR290C, strain snf2, hits give low values 0.842 | locus YPL051W, strain arl3, hits give low values 0.0626 | locus YPL078C, strain atp4, hits give low values 0.41 | locus YPL106C, strain sse1, hits give low values 0.0998 | locus YPL240C, strain hsp82, hits give low values 0.0586 | [9] 0.128
inactive: locus YER111C, strain swi4, hits give low values 0.917 | locus YJL129C, strain trk1, hits give low values 0.951

Nc1cccc2c1C(=O)c1ccccc1-2
inactive: locus YDR150W, strain NUM1, hits give low values 0.95 | [12] 1.03
active: locus YAL013W, strain DEP1, hits give low values 0.676 | locus YBR229C, strain ROT2, hits give low values 0.313 | [13] 0.438 | [1] 0.368 | locus YEL061C, strain CIN8, hits give low values 0.516 | [10] 0.617 | [2] 0.134 | locus YHR087W, strain rtc3, hits give low values 0.0566 | locus YJR043C, strain POL32, hits give low values 0.756 | locus YJR075W, strain HOC1, hits give low values 0.0797 | locus YKL190W, strain CNB1, hits give low values 0.046 | locus YLR039C, strain RIC1, hits give low values 0.06 | locus YLR058C, strain SHM2 (second series), hits give low values 0.0581 | locus YLR085C, strain ARP6, hits give low values 0.0974 | locus YLR262C, strain YPT6, hits give low values 0.138 | locus YML094W, strain GIM5, hits give low values 0.553 | locus YMR219W, strain ESC1, hits give low values 0.664 | [11] 0.837 | locus YNL153C, strain GIM3, hits give low values 0.125 | locus YNL298W, strain CLA4 (second series), hits give low values 0.267 | locus YNR030W, strain Alg12, hits give low values 0.729 | locus YOL006C, strain TOP1, hits give low values 0.0699 | locus YPL055C, strain LGE1, hits give low values 0.6 | locus YPL241C, strain CIN2, hits give low values 0.675 | locus YPR135W, strain CTF4, hits give low values 0.167

From PubChem BioAssay AID1159580 (chemical genetic matrix, 2015)
